Sfp inh – qHTS Assay for Inhibitors of Bacillus subtilis Sfp phosphopantetheinyl transferase (PPTase); AID 1490, 2009; 4'-phosphopantetheinyl transferase ffp (Bacillus subtilis), Q9F4F7; Biochemical Sfp PPTase activity, qHTS; actives 3.5% (n = 310,000); Potency, µM, without a hit: largest response in the series, negative = inhibition, usual class: inhibitors;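 also: the enzyme is Sfp with the accession as filed and its product quenches rhodamine fluorescence; 0% = enzyme reaction without inhibitor and -100% = no enzyme wells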
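Compounds were incubated with enzyme (final 15 nM) for 15 min at room temperature before substrate addition started the reaction. Fluorescence at 525 nm excitation, 598 nm emission was recorded immediately and after 30 minutes.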
PLK1 PBD block – qHTS for Inhibitors of PLK1-PDB (polo-like kinase 1 - polo-box domain): Primary Screen; Serine/threonine-protein kinase PLK1 (Homo sapiens), P53350; Plk1 PBD binding of FITC phosphopeptide, fluorescence polarization; Potency, µM, inactives show max response, negative = inhibition, most hits filed as inhibitors; actives 2.8% (n = 360,000); AID 720504, 2013; also: series mostly up to about 57 µM; nearly all actives have a fitted effect of over 65% in size
ALOX12 inh – Primary qHTS assay for inhibitors of human arachidonate 12S-lipoxygenase (ALOX12): Round 2. purified 12hLO, xylenol orange hydroperoxide absorbance. Polyunsaturated fatty acid lipoxygenase ALOX12 (Homo sapiens), P18054. AID 1671190, 2021. actives 1.1% (n = 580,000). Potency, µM (series often up to 108 µM), inactives show at the top dose activity change, negative = inhibition, most hits filed as inhibitors
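Hydroperoxide product was detected by ferrous iron/xylenol orange as the 573 to 405 nm absorbance ratio. Arachidonic acid at 40 uM (final) was turned over for 30 min at room temperature by 150 nM human 12hLO, pH 7.0 Hepes buffer, after 15 min compound preincubation.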
VDR inh – Inhibitors of the vitamin D receptor (VDR): qHTS. Potency, µM, for the others: max response, negative = inhibition, usual class: inhibitors. actives 0.93% (n = 400,000). VDR-SRC2-3 peptide fluorescence polarization, 2 h. Vitamin D3 receptor (Homo sapiens), P11473
Target sequence (P11473 whole entry, looked up): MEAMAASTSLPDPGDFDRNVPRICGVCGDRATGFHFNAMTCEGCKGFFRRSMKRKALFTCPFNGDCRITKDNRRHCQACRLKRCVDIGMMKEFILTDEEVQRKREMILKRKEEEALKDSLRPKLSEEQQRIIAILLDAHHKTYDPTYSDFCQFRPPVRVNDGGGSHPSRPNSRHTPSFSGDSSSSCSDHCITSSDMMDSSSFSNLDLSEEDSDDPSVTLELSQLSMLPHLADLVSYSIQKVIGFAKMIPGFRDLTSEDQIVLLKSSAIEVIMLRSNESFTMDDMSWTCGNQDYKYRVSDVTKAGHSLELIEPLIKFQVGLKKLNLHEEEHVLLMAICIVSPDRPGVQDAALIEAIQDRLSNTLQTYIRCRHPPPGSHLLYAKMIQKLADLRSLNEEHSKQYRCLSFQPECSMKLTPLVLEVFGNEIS
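Compounds are added to VDR with labelled SRC2-3 coactivator peptide and held 2 h at room temperature. Inhibition of the VDR–peptide interaction is then read as a change in fluorescence polarization.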
TbPYK confirm – qHTS of Trypanosoma Brucei Inhibitors: Confirmatory Assay for Cherry-picked Compounds; recombinant TbPYK, Kinase-Glo ATP luminescence; actives 67% (n = 890); shares compounds with PLK1 PBD block; Potency, µM (doses to about 76.9 µM), for the others: at the highest dose activity change, negative = inhibition, usual class: inhibitors; also: nearly all actives have a fitted effect of over 70% in size
TbPYK orthogonal – qHTS of Trypanosoma Brucei Inhibitors: Orthogonal Assay for Cherry-picked Compounds. recombinant TbPYK, ADP-Glo luminescence, 60 min. Potency, µM (doses to about 76.9 µM), for the others: at the highest dose activity change, negative = inhibition, most hits filed as inhibitors. AID 720584, 2013. shares compounds with PLK1 PBD block. actives 62% (n = 890); also: nearly all actives have a fitted effect of over 75% in size
* = called active by the depositor. Shown are actives, neighbours in structure and some others; about 4.2% of the full set was active somewhere. Calls follow the shape of the dose curve; as a rule, active = well fitted curve in the direction sought with a large enough effect; inconclusive = small, poorly fitted or top-dose-only effect, or another doubt; inactive = no such curve, though single readings can be large; an effect the other way counts as inactive or inconclusive. Unless noted, % is scaled to controls: 0 for no effect and ±100 for the full control effect; potency is read from the fitted curve at half-maximal effect.

For Nc1nc2ccc([N+](=O)[O-])c(N)c2s1 the results were Sfp inh 89µM*, PLK1 PBD block 11µM*, ALOX12 inh inconclusive, VDR inh -14%, TbPYK confirm inconclusive and TbPYK orthogonal 32µM*.
Screening C#CCOCCOCCOCCNc1nc(N2CCN(C(=O)[C@H](CC(N)=O)n3cc(C(N)[C@@H](C)CC)nn3)CC2)nc(N2CCN(C(=O)[C@H](CCCCN)n3cc([C@@H](N)CC(N)=O)nn3)CC2)n1 (stereo not given in full) returned PLK1 PBD block 3%, ALOX12 inh -5% and VDR inh -14%.
`COc1ccc(N2C3=C(CC4=C2CCCC4=O)C(=O)CCC3)cc1` gave Sfp inh -2%, PLK1 PBD block 21µM*, ALOX12 inh inconclusive, VDR inh -22%, TbPYK confirm -7% and TbPYK orthogonal -23%.
Cc1ccc(C)c(/C=N/n2cc(-c3ccccc3)[nH]c2=S)c1 was read as Sfp inh 4%, PLK1 PBD block -12%, ALOX12 inh inconclusive and VDR inh 8%.
For CCC(=O)Nc1cc(=O)[nH]c2ncnn12 the results were Sfp inh 9%, PLK1 PBD block -6%, ALOX12 inh -13% and VDR inh -7%.
CSC1=NS(=O)(=O)c2c(C)nn(C)c2S1 was read as Sfp inh 6.3µM*, PLK1 PBD block 21µM*, ALOX12 inh inconclusive, VDR inh 25µM*, TbPYK confirm 4µM* and TbPYK orthogonal 3.5µM*.
`CC1CN2C(c3ccc([N+](=O)[O-])cc3)=CSC2=N1` (stereo not given) gave Sfp inh 50µM*, PLK1 PBD block inconclusive, ALOX12 inh inconclusive, VDR inh inconclusive, TbPYK confirm 6.3µM* and TbPYK orthogonal 13µM*.
O=C(NCc1ccccc1)C1Nc2ccc(OC(F)(F)F)cc2C2C=CCC12 (stereo not given) was read as PLK1 PBD block -9%, ALOX12 inh -24% and VDR inh -18%.
Screening Cc1ccc(NC2=C(NC(=O)c3ccccc3)C(=O)c3ccccc3C2=O)cc1Cl returned Sfp inh 10µM*, PLK1 PBD block 27µM*, ALOX12 inh inconclusive, VDR inh -15%, TbPYK confirm inconclusive and TbPYK orthogonal inconclusive.
For Cc1ccc(/C=C/C(=O)NCCc2cccc(Cl)c2)o1 the results were Sfp inh 20µM*, PLK1 PBD block 30µM*, ALOX12 inh inconclusive, VDR inh 79µM*, TbPYK confirm 3.5µM* and TbPYK orthogonal 4µM*.
Screening Cc1ccc(C)c(NC(=S)c2ccc3ccccc3n2)c1 returned Sfp inh 10%, PLK1 PBD block 3%, ALOX12 inh 2% and VDR inh -12%.
Screening Cc1nnc(N2CCN(c3ccccc3)CC2)[nH]c1=O returned Sfp inh 15%, PLK1 PBD block 3µM*, ALOX12 inh 15%, VDR inh -18%, TbPYK confirm 3% and TbPYK orthogonal -3%.
For COc1ccc(OC)c(S(=O)(=O)Nc2cc3c(cc2N2CCCC2)n(C)c(=O)c(=O)n3C)c1 the results were Sfp inh -5%, PLK1 PBD block 21µM*, ALOX12 inh inconclusive, VDR inh inconclusive, TbPYK confirm -21% and TbPYK orthogonal inconclusive.
For COc1cccn(CC(=O)N(C)Cc2c(C)noc2C)c1=O the results were ALOX12 inh 45%.
`Cc1ccc(CN(C)C(=O)c2cc(COc3cccc(C(F)(F)F)c3)on2)o1` gave Sfp inh 20µM*, PLK1 PBD block inconclusive, ALOX12 inh 40µM*, VDR inh 89µM*, TbPYK confirm 13µM* and TbPYK orthogonal 11µM*.
CNC(=O)c1c(C)nc(SCC(=O)NCc2ccc(OC)cc2)c(C#N)c1-c1ccco1 was read as Sfp inh 9%, PLK1 PBD block -4%, ALOX12 inh -9% and VDR inh 4%.
Screening CCSc1nc2c([nH]1)c(=O)n(C)c(=S)n2C returned PLK1 PBD block 3.4µM*, ALOX12 inh 10µM*, VDR inh 22µM*, TbPYK confirm 5µM* and TbPYK orthogonal 10µM*.
CCOC(=O)CNC(=O)CSc1nnc(-c2ccco2)n1Cc1ccco1 was read as Sfp inh -8%, PLK1 PBD block -5%, ALOX12 inh -20%, VDR inh 6%, TbPYK confirm 3.5µM* and TbPYK orthogonal 14µM*.
For COC(=O)c1ccc(NC(=O)Nc2nnc(N(C)C3CCCCC3)s2)cc1 the results were ALOX12 inh 6% and VDR inh -6%.
`Cc1ccc(C)c(S(=O)(=O)Nc2ccc(C(N)=O)cc2)c1` gave Sfp inh 10%, PLK1 PBD block -12%, ALOX12 inh -17% and VDR inh 13%.
`CCOC(=O)[C@]12CCC=C1N(CCC1=CCCCC1)C(=O)[C@H](CC(=O)NCCC(C)C)C2` gave PLK1 PBD block -7% and ALOX12 inh inconclusive.
`CC(C)(C)c1cc(C(=S)N2CCN(CCO)CC2)cc(C(C)(C)C)c1O` gave Sfp inh 3.2µM*, PLK1 PBD block 9.5µM*, ALOX12 inh 0%, VDR inh 40µM*, TbPYK confirm 3.5µM* and TbPYK orthogonal 7.9µM*.
CCOc1ccc(C(=S)N2CCN(C)CC2)cc1 was read as Sfp inh 14µM*, PLK1 PBD block 13µM*, ALOX12 inh -9%, VDR inh inconclusive, TbPYK confirm 13µM* and TbPYK orthogonal 4.5µM*.
`COc1ccc(NC(=S)NNC(=O)COc2ccc(Cl)cc2Cl)cc1` gave Sfp inh -10%, PLK1 PBD block -27%, ALOX12 inh inconclusive and VDR inh -14%.
For CC1(C)Cc2c(c(N3CCOCC3)nc3sc(C(=O)Nc4cccc(Cl)c4)c(N)c23)CO1 the results were Sfp inh 45µM*, PLK1 PBD block inconclusive, ALOX12 inh -19%, VDR inh -7%, TbPYK confirm 1.1µM* and TbPYK orthogonal 3.5µM*.
Screening Cc1nc(-c2ccccc2)sc1-c1ccccc1 returned ALOX12 inh -13%.
Screening Cc1cc(NC(=O)c2cccs2)ncc1NC(=O)C(C)(C)C returned Sfp inh 15%, PLK1 PBD block -6%, ALOX12 inh -35% and VDR inh -21%.
For Cc1cc(C(=O)Nc2ccc(F)cc2C)cs1 the results were Sfp inh 18%, PLK1 PBD block -1%, ALOX12 inh 7% and VDR inh 6%.
